# Results published in PubChem BioAssay (EPA / NIEHS).
# Inconclusive results are not listed. The source made the active and inactive calls. How the source made its calls, unless noted: active means hit-call score of the fitted dose curve at least 0.9, where 1 is the maximum; inconclusive means response in the unintended direction; inactive means score below 0.9.
# Assays:
# [1] = read-out: sulfotransferase (SULT2A), SULT2A1 (gene 6822); assay: CLD_SULT2A_24hr: CellzDirect (CLD) Gene Expression Assay for sulfotransferase (SULT2A) at 24 hours (AID 2283694);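 on AC50: potency for increased SULT2A1 mRNA level as induction over DMSO baseline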
# Method in brief: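 mRNA is measured by qNPA: probe hybridisation, S1 nuclease digestion, chemiluminescence, in lysates from human primary hepatocytes harvested 24 h after daily dosing. Vehicle was 0.2% DMSO. Phase-contrast microscopy flagged cytotoxicity (yes/no).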
# [2] = read-out: Cytochrome P450 3A4 (Homo sapiens) (UniProt P08684); assay: CLD_CYP3A4_48hr: CellzDirect (CLD) Gene Expression Assay for xenobiotic metabolism (CYP3A4) at 48 hours (AID 2283698)
# Method in brief: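 CYP3A4 induction read by qNPA chemiluminescence after 48 h, with fresh dosing solutions on consecutive days, in cultured human hepatocytes (two donors). Vehicle 0.2% DMSO as baseline; microscopy-based cytotoxicity annotated yes/no alongside data.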
# [3] = read-out: Cytochrome P450 2B6 (Homo sapiens) (UniProt P20813); assay: CLD_CYP2B6_48hr: CellzDirect (CLD) Gene Expression Assay for xenobiotic metabolism (CYP2B6) at 48 hours (AID 2283699);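 further: actives raise transcript level above DMSO so potency reflects induction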
# Method in brief: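 CYP2B6 transcript induction, read by quantitative nuclease protection (S1 digestion, chemiluminescent detection) 48 h after dosing, is fitted upward against 0.2% DMSO. Cultured human liver primary cells, two donor preparations, received fresh chemical daily over multiple concentrations.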
# [4] = read-out: xenobiotic metabolism (CYP1A2), CYP1A2 (gene 1544); assay: CLD_CYP1A2_48hr: CellzDirect (CLD) Gene Expression Assay for xenobiotic metabolism (CYP1A2) at 48 hours (AID 2283703)
# Method in brief: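 Cytotoxicity was flagged yes/no from morphology, while CYP1A2 transcript induction was detected by qNPA chemiluminescence after a 48-hour exposure. Human primary hepatocyte cultures from separate donors received fresh dosing solutions daily over two days, with 0.2% DMSO as vehicle and baseline.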
# [5] = read-out: Broad substrate specificity ATP-binding cassette transporter ABCG2 (Homo sapiens) (UniProt Q9UNQ0); assay: CLD_ABCG2_48hr: CellzDirect (CLD) Gene Expression Assay for ABC Transporter (ABCG2) at 48 hours (AID 2283704)
# Method in brief: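 ABCG2 transcript measured at 48 h by quantitative nuclease protection (chemiluminescent) and fitted for increase relative to 0.2% DMSO. Hepatocyte cultures from separate donors got fresh compound daily over two days; morphology annotated cytotoxicity.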
# [6] = read-out: organic anion transporter (SLCO1B1), SLCO1B1 (gene 10599); assay: CLD_SLCO1B1_48hr: CellzDirect (CLD) Gene Expression Assay for organic anion transporter (SLCO1B1) at 48 hours (AID 2283707)
# Method in brief: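 SLCO1B1 transcript quantified by qNPA with chemiluminescent readout after 48 h of once-daily chemical exposure. Cultured human primary hepatocytes came from two donors, with 0.2% DMSO vehicle; positive-direction fitting against DMSO, cytotoxicity flagged by morphology.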
# [7] = read-out: alkyl and aryl transferase (GSTA2), GSTA2 (gene 2939); assay: CLD_GSTA2_48hr: CellzDirect (CLD) Gene Expression Assay for alkyl and aryl transferase (GSTA2) at 48 hours (AID 2283708);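 further: active means mRNA induction above DMSO vehicle baseline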
# Method in brief: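 GSTA2 mRNA quantified by qNPA chemiluminescence in human primary hepatocyte lysates after 48 h of daily fresh chemical dosing. Increases fitted against 0.2% DMSO vehicle baseline; cytotoxicity from morphology annotated yes/no.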
# [8] = Tanguay_ZF_120hpf_ActivityScore_legacy: (Legacy) Oregon State University Tanguay Lab 120 Hour Post-fertilization zebrafish Assay Score for Activity (AID 2283742);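 on AC50: dechorionated Tropical 5D wild-type zebrafish embryos held singly per well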
# Method in brief: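 Dechorionated 5D embryos, one per well, static exposure 6–120 hpf, 28C, sealed and dark; final DMSO 0.64% (vol/vol). Brightfield binary scoring of mortality plus 18 endpoints; gain-of-signal fit versus DMSO baseline.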
# [9] = STM_H9_OrnithineISnorm_perc: Stemina devTOX quickPredict H9 human embryonic stem cell (hESC)-based Assay for Ornithine (ORN) Metabolite Biomarker, Normalized (AID 2283712; active means hit-call score of the fitted dose curve at least 0.9, where 1 is the maximum; inactive means score below 0.9;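 further: ornithine released into spent medium during last day measured by mass spectrometry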)
# Method in brief: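 Metabolite endpoint from spent media of pluripotent H9 cells treated 72 h with daily re-feeding; ornithine measured by UPLC-HRMS against its 13C spike-in and referenced to the median 0.1% DMSO vehicle response.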
# [10] = STM_H9_CystineISnorm_perc: Stemina devTOX quickPredict H9 human embryonic stem cell (hESC)-based Assay for Cystine (CYSS) Metabolite Biomarker, Normalized (AID 2283713; active means hit-call score of the fitted dose curve at least 0.9, where 1 is the maximum; inactive means score below 0.9)
# Method in brief: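 Normalized cystine level in conditioned medium from the final 24h of a 72h treatment of pluripotent H9 cells (daily media and compound renewal). Quantified by UPLC-HRMS with C13-labeled internal standard; scaled to median of 0.1% DMSO vehicle wells.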
# [11] = STM_H9_OrnCyssISnorm_ratio: Stemina devTOX quickPredict H9 human embryonic stem cell (hESC)-based Assay for Ornithine (ORN):Cystine (CYSS) Ratio (AID 2283714)
# Method in brief: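 UPLC-HRMS of spent media: ORN/CYSS ratio of internal-standard-normalized percentages, DMSO (0.1%) baseline. Pluripotent H9 hESCs, 72h exposure, daily re-dosing with fresh media; last 24h media collected.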
# [12] = read-out: glucuronosyltransferase (UGT1A1), UGT1A1 (gene 54658); assay: CLD_UGT1A1_24hr: CellzDirect (CLD) Gene Expression Assay for glucuronosyltransferase (UGT1A1) at 24 hours (AID 2283696)
# Method in brief: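 UGT1A1 transcript induction was measured by quantitative nuclease protection assay (chemiluminescence) in human hepatocyte cultures 24 h after daily fresh dosing, with 0.2% DMSO as vehicle and baseline.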
# [13] = CEETOX_H295R_MTT_cell_viability: Viability Assessment in the CeeTox HT-H295R MTT Assay (AID 2283718; active means hit-call score of the fitted dose curve at least 0.9, where 1 is the maximum; inactive means score below 0.9)
# Method in brief: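 Human H295R adrenal cells, prestimulated 48 h with 10 uM forskolin, were exposed 48 h to chemicals in 0.1% DMSO. Viability was measured in the same wells by MTT (0.5 mg/ml, 4 h, 37 C), absorbance 570/650 nm, as percent of controls.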
# [14] = read-out: glucuronosyltransferase (UGT1A1), UGT1A1 (gene 54658); assay: CLD_UGT1A1_48hr: CellzDirect (CLD) Gene Expression Assay for glucuronosyltransferase (UGT1A1) at 48 hours (AID 2283709);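 further: actives increase expression relative to DMSO so potency refers to induction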
# Method in brief: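 Quantitative nuclease protection assay (chemiluminescent) for UGT1A1 mRNA at 48 h in human hepatocyte cultures from two donors, redosed daily with fresh solutions. Induction fitted relative to 0.2% DMSO; phase-contrast morphology annotated cytotoxicity.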
# [15] = read-out: sulfotransferase (SULT2A), SULT2A1 (gene 6822); assay: CLD_SULT2A_48hr: CellzDirect (CLD) Gene Expression Assay for sulfotransferase (SULT2A) at 48 hours (AID 2283710);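 further: hits raise SULT2A1 transcript above the 0.2% DMSO vehicle baseline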
# Method in brief: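 SULT2A1 transcript measured by qNPA chemiluminescence in human primary hepatocyte cultures after 48 h, with fresh dosing solutions on two consecutive days; gain-of-signal fitting against 0.2% DMSO vehicle; cytotoxicity annotated from phase-contrast morphology.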
# [16] = read-out: xenobiotic metabolism (CYP2C9), CYP2C9 (gene 1559); assay: CLD_CYP2C9_48hr: CellzDirect (CLD) Gene Expression Assay for xenobiotic metabolism (CYP1A2) at 48 hours (AID 2283701; active means hit-call score of the fitted dose curve at least 0.9, where 1 is the maximum; inactive means score below 0.9)
# Method in brief: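 mRNA level measured by quantitative nuclease protection (S1 digestion, chemiluminescent detection) in lysates of human primary hepatocytes exposed 48 h with daily re-dosing. Induction fitted positively versus 0.2% DMSO; morphology-based cytotoxicity flagged yes/no.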
# [17] = read-out: xenobiotic metabolism (CYP1A1), CYP1A1 (gene 1543); assay: CLD_CYP1A1_48hr: CellzDirect (CLD) Gene Expression Assay for xenobiotic metabolism (CYP1A1) at 48 hours (AID 2283705)
# Method in brief: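 CYP1A1 transcript measured by quantitative nuclease protection (chemiluminescent) 48 h after two daily treatments of human hepatocyte cultures, versus 0.2% DMSO. Morphology-based cytotoxicity flags accompany data; two donor preparations used.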
# [18] = read-out: ABC Transporter (ABCB1), ABCB1 (gene 5243); assay: CLD_ABCB1_48hr: CellzDirect (CLD) Gene Expression Assay for ABC Transporter (ABCB1) at 48 hours (AID 2283695)
# Method in brief: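 ABCB1 mRNA was measured by quantitative nuclease protection assay (chemiluminescence) 48 h after dosing. Human hepatocyte cultures from two separate donors received fresh dosing solutions daily for two days, with 0.2% DMSO as vehicle. Positive-direction fit against DMSO.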
# Chain of Cytochrome P450 3A4 (Homo sapiens) (P08684 whole entry, looked up): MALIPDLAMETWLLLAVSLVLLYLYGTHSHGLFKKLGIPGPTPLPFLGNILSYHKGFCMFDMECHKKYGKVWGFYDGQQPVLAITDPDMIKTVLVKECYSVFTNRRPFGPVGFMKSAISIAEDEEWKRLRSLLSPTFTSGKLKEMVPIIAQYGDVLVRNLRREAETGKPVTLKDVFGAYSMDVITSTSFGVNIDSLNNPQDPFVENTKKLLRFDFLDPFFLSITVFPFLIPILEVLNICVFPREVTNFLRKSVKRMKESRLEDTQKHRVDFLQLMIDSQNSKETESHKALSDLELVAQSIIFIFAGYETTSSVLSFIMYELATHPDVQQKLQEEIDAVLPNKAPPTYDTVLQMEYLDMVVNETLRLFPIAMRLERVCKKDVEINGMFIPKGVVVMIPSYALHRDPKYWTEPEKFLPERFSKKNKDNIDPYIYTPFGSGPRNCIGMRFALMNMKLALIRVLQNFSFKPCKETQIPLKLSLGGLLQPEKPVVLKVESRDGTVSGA
# Chain of Broad substrate specificity ATP-binding cassette transporter ABCG2 (Homo sapiens) (Q9UNQ0 whole entry, looked up): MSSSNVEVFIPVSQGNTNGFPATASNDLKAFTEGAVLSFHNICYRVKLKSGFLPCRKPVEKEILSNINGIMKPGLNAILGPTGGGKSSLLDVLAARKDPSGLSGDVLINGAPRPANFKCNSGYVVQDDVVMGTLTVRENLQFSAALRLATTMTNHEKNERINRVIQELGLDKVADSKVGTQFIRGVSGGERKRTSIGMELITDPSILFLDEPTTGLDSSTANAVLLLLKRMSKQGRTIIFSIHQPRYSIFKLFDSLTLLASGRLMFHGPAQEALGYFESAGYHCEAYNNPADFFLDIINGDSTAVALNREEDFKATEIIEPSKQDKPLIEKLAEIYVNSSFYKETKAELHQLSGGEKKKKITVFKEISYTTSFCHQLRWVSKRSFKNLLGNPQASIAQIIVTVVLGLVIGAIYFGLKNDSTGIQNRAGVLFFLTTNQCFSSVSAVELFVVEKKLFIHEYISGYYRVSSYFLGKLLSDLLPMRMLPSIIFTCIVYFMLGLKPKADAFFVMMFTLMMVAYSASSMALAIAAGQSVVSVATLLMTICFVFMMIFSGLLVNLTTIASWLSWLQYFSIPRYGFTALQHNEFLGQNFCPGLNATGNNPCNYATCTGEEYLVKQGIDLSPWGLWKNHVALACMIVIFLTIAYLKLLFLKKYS
structure (smiles),measurement,setting,value
CN1COCN(Cc2cnc(Cl)s2)C1=N[N+](=O)[O-],outcome,[1],inactive
same,outcome,[2],inactive
same,outcome,[3],inactive
same,outcome,[4],inactive
same,outcome,[5],inactive
same,outcome,[6],inactive
same,outcome,[7],inactive
same,outcome,[8],inactive
N#CSCSC#N,outcome,[1],inactive
same,outcome,[4],inactive
same,outcome,[5],inactive
same,AC50,[9],20.5 µM (active)
same,AC50,[10],7.75 µM (active)
same,AC50,[11],14.2 µM (active)
same,AC50,[8],17.9 µM (active)
CCOP(=S)(OCC)Oc1cc(C)nc(C(C)C)n1,outcome,[1],inactive
same,AC50,[12],1.92 µM (active)
same,AC50,[3],1.89 µM (active)
same,AC50,[4],2.77 µM (active)
same,AC50,[9],79.1 µM (active)
same,AC50,[10],73.3 µM (active)
same,AC50,[11],75.2 µM (active)
same,outcome,[13],inactive
same,outcome,[8],inactive
CCCCOC(=O)c1ccccc1C(=O)O,outcome,[3],inactive
same,outcome,[4],inactive
same,outcome,[5],inactive
same,outcome,[6],inactive
same,outcome,[14],inactive
same,outcome,[15],inactive
same,outcome,[13],inactive
same,outcome,[8],inactive
CCCOc1nn(C(=O)NS(=O)(=O)c2ccccc2C(=O)OC)c(=O)n1C,outcome,[1],inactive
same,outcome,[3],inactive
same,outcome,[4],inactive
same,outcome,[5],inactive
same,outcome,[6],inactive
same,outcome,[7],inactive
same,outcome,[8],inactive
CCNc1nc(Cl)nc(NC(C)(C)C#N)n1,outcome,[1],inactive
same,AC50,[3],3.45 µM (active)
same,AC50,[16],0.0364 µM (active)
same,outcome,[4],inactive
same,outcome,[14],inactive
same,outcome,[9],inactive
same,outcome,[10],inactive
same,outcome,[13],inactive
same,outcome,[8],inactive
CCOC(=O)CC(SP(=O)(OC)OC)C(=O)OCC (configuration not stated),AC50,[3],20 µM (active)
same,outcome,[4],inactive
same,outcome,[5],inactive
same,outcome,[6],inactive
same,outcome,[7],inactive
same,outcome,[14],inactive
same,outcome,[15],inactive
same,outcome,[8],inactive
CC(COc1ccc(Oc2ccccc2)cc1)Oc1ccccn1 (configuration not stated),outcome,[1],inactive
same,AC50,[12],4.08 µM (active)
same,AC50,[3],3.53 µM (active)
same,outcome,[5],inactive
same,outcome,[6],inactive
same,AC50,[9],70.3 µM (active)
same,AC50,[10],0.0124 µM (active)
same,outcome,[13],inactive
same,outcome,[8],inactive
C#CCC1=C(C)C(OC(=O)C2C(C=C(C)C)C2(C)C)CC1=O (configuration not stated),outcome,[1],inactive
same,AC50,[3],4.91 µM (active)
same,AC50,[4],20 µM (active)
same,outcome,[5],inactive
same,AC50,[17],33 µM (active)
same,outcome,[6],inactive
same,outcome,[15],inactive
same,outcome,[13],inactive
same,outcome,[8],inactive
CNC(=O)Oc1cccc2c1OC(C)(C)O2,outcome,[12],inactive
same,AC50,[3],3.08 µM (active)
same,outcome,[4],inactive
same,outcome,[17],inactive
same,outcome,[14],inactive
same,outcome,[13],inactive
same,outcome,[8],inactive
CN(C)C(=O)Nc1cccc(C(F)(F)F)c1,outcome,[18],inactive
same,outcome,[12],inactive
same,AC50,[2],20 µM (active)
same,AC50,[3],3.69 µM (active)
same,AC50,[4],1.96 µM (active)
same,outcome,[5],inactive
same,outcome,[6],inactive
same,outcome,[9],inactive
same,outcome,[10],inactive
same,outcome,[11],inactive
same,outcome,[13],inactive
same,outcome,[8],inactive
CC[C@H](C)[C@H]1O[C@]2(C=C[C@@H]1C)C[C@@H]1C[C@@H](C/C=C(\C)[C@@H](O[C@H]3C[C@H](OC)[C@@H](O[C@H]4C[C@H](OC)[C@@H](NC)[C@H](C)O4)[C@H](C)O3)[C@@H](C)/C=C/C=C3\CO[C@@H]4[C@H](O)C(C)=C[C@@H](C(=O)O1)[C@]34O)O2,AC50,[1],0.336 µM (active)
same,outcome,[2],inactive
same,outcome,[5],inactive
same,outcome,[6],inactive
same,AC50,[8],1.49 µM (active)
O=[N+]([O-])c1cc(C(F)(F)F)c(Cl)c([N+](=O)[O-])c1Nc1ncc(C(F)(F)F)cc1Cl,outcome,[3],inactive
same,AC50,[4],0.499 µM (active)
same,AC50,[17],0.627 µM (active)
same,outcome,[7],inactive
same,AC50,[9],15.5 µM (active)
same,AC50,[10],16.4 µM (active)
same,AC50,[11],15.2 µM (active)
same,AC50,[8],45.7 µM (active)
CCC(=O)Nc1ccc(Cl)c(Cl)c1,outcome,[1],inactive
same,outcome,[2],inactive
same,AC50,[3],0.92 µM (active)
same,AC50,[4],4.67 µM (active)
same,outcome,[13],inactive
same,outcome,[8],inactive
Cc1cc(C2CC2)nc(Nc2ccccc2)n1,AC50,[3],1.09 µM (active)
same,AC50,[4],3.97 µM (active)
same,outcome,[14],inactive
same,AC50,[8],62.8 µM (active)
CN(C)NC(=O)CCC(=O)O,outcome,[3],inactive
same,outcome,[4],inactive
same,outcome,[6],inactive
same,outcome,[14],inactive
same,outcome,[13],inactive
same,outcome,[8],inactive
CSc1nc(NC(C)C)nc(NC(C)C)n1,outcome,[1],inactive
same,AC50,[3],3.24 µM (active)
same,AC50,[4],1.64 µM (active)
same,AC50,[9],0.22 µM (active)
same,AC50,[10],0.234 µM (active)
same,AC50,[11],0.237 µM (active)
same,outcome,[13],inactive
same,outcome,[8],inactive
CCC(=NOC/C=C/Cl)C1=C(O)CC(C2CCOCC2)CC1=O (configuration not stated),outcome,[18],inactive
same,outcome,[3],inactive
same,outcome,[4],inactive
same,outcome,[6],inactive
same,AC50,[9],0.0699 µM (active)
same,outcome,[10],inactive
same,outcome,[8],inactive
